A selection: hits, their analogues and other compounds. The true share with any hit is near 2.1%.
MITF TRPM1 inh: inhibitors of MITF-driven TRPM1 promoter in melanoma cells; inhibition, % at 12.5 µM; SK-MEL-5 TRPM1 promoter luciferase, 24 h; 330,000 tested, 0.83% active;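 active = mean inhibition across replicates of 60% or more, whatever share of single replicates reaches that level; inconclusive = some that reach 60%, reason not given; inactive = mean inhibition across replicates below 60%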
PAX8 inh HTS: lowers PAX8-driven luciferase in RMG-I cells. RMG-I TPO-luciferase reporter, SteadyGlo, 24 h. AID 652154. inhibition, % at 12.6 µM. 360,000 tested, 1.2% active;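 active = mean replicate inhibition at least 60% with every replicate also reaching 60%; inconclusive = only one of the two criteria is met; inactive = mean below 60% and not all replicates reaching 60%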;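 note: luciferase light reporting Pax8 driven TPO promoter activity; plate controls were median of neutral control wells for no effect and mitoxantrone controls for full effect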
EBV LMP1 NFkB: reduces LMP1-driven NF-kappaB luciferase signal; inhibition, % at 12.5 µM; LMP1-induced NF-kappaB luciferase reporter cells, luminescence; 350,000 tested, 0.69% active; in the data active = inhibition above about 41%; inconclusive = no clear call, values can overlap the other calls;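 note: 0% = neutral control wells and 100% = reference inhibitor control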
Shn3 3UTR inh: Schnurri-3 reporter inhibition in Clone20 osteoblasts; inhibition, % at 12.5 µM; Clone20 osteoblast Shn3 3'UTR firefly luciferase, 24 h; AID 588674; 360,000 tested, 0.52% active;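 active = mean inhibition of at least 75% with every replicate also reaching 75%; inconclusive = mean inhibition at least 75% but some replicate below; inactive = mean inhibition below 75%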;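 note: 0% = median of neutral control wells and 100% = pilot-screen positive control compound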
aSyn 5UTR inh: MLPCN primary screen, SNCA 5' untranslated region; alpha-synuclein 5'UTR reporter, inhibitor activity; inhibition, % (tested at 7.5 µM); 300,000 tested, 0.82% active; AID 1813; in the data active = inhibition above about 60%; inconclusive = no clear call, values can overlap the other calls;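 note: H4 neuroglioblastoma cells stably carrying SNCA 5'UTR luciferase fusion; 0% = DMSO wells and 100% = positive control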
Numbers without * were called inactive; ? = inconclusive; · = not tested or not shown.

SMILES | MITF TRPM1 inh | PAX8 inh HTS | EBV LMP1 NFkB | Shn3 3UTR inh | aSyn 5UTR inh
COc1ccc(C2NC(=S)N(c3ccccc3)C(C)=C2C(=O)Nc2ccccc2)cc1 (configuration not stated) | -3 | · | -15 | -11 | -16
CN(C)S(=O)(=O)N1CCN(CC(O)COc2ccc(-c3ccccc3)cc2)CC1 (configuration not stated) | 2 | 6 | 15 | 37 | 6
C[C@@H]1CN([C@@H](C)CO)C(=O)Cc2cc(NC(=O)Nc3ccc(C(F)(F)F)cc3)ccc2O[C@H]1CN(C)Cc1ccc(C(F)(F)F)cc1 | · | 64* | · | · | ·
C#CCN(C[C@@H]1[C@@H](OC(=O)NC2CCCC2)[C@@H](OC(=O)NC2CCCC2)Cn2c(=O)ccc(=O)n21)S(=O)(=O)c1ccc(C)cc1 | · | 96* | 9 | 94* | ·
O=[N+]([O-])c1ccc(S(=O)(=O)c2cccc(C(F)(F)F)c2)nc1 | 83* | · | 76* | · | -9
CCCC#Cc1ccc([C@H]2[C@H]3CN(S(=O)(=O)Cc4ccccc4)CCCCN3[C@H]2CO)cc1 | · | 106* | · | · | ·
Cc1ccc(NC(=O)/C=C/c2ccc(S(=O)(=O)N3CCOCC3)cc2)cc1S(=O)(=O)N(C)C | 21 | 66* | 11 | 47 | ·
CCN1CCN(c2ccc(S(=O)(=O)N3CCCCC3)cc2NC(=O)/C=C/c2ccc(Cl)cc2)CC1 | 89* | 8 | 0 | -23 | ·
COc1ccc(C(O)c2nc(-c3cccc(C(F)(F)F)c3)cs2)cc1 (configuration not stated) | · | 2 | · | 5 | ·
C=CCOc1ccc2c(CC)cc(=O)oc2c1C | -14 | -4 | 4 | 3 | 15
CCN(CC)S(=O)(=O)c1cccc(-c2nnc(SCc3nc4ccccc4s3)o2)c1 | -17 | · | -20 | -8 | -113
O=C(N/N=C/c1cnc(N2CCCCC2)s1)c1ccc(C(F)(F)F)cc1 | -5 | 74* | 6 | 80 | 53
O=C(N/N=C/c1ccccc1C(=O)O)c1ccc(COc2cccc3cccnc23)cc1 | 3 | 9 | 7 | 2 | 0
COCC(=O)N1CCC(Oc2ccc(C(=O)N3C[C@@H]4CCC[C@H]3C4)cc2)CC1 | 3 | -13 | 3 | -23 | 4
CCCCCCCCN1C(=O)N(C)C(N(O)C(=O)NC)C1(C)C (configuration not stated) | 3 | · | -4 | -3 | -8
C[C@@H]1CN([C@H](C)CO)C(=O)c2cc(N(C)C)ccc2O[C@@H](C)CCCCO[C@H]1CN(C)C(=O)Nc1cccc2ccccc12 | · | 52 | · | · | ·
CNC(=O)c1c(NC(=O)CCS(=O)(=O)c2ccc(Cl)cc2)sc2c1CCN(C(=O)OC)C2 | -6 | 45 | -11 | 3 | 4
COc1ccc(S(=O)(=O)Nc2ccc3c(c2)CC(=O)N([C@H](C)CO)C[C@H](C)[C@H](CN(C)C(=O)Nc2ccc(C(F)(F)F)cc2)O3)cc1 | · | 12 | · | · | ·
O=C(COc1ccccc1Br)N1CCNC1=O | 2 | 1 | -4 | -16 | ·
O=C1C=CC(=O)N1c1ccc(I)cc1Cl | · | · | · | · | -3
CN=c1scc(-c2ccc(Br)cc2)n1C | -15 | · | -1 | -5 | -22
O=C(CCCN1C(=O)/C(=C/c2ccc3c(c2)OCO3)SC1=S)Nc1ccc(C(=O)O)cc1 | 20 | · | 10 | 22 | 102*
CCCOc1ccc(N2CC(C(=O)Nc3ccccc3C(=O)NC)CC2=O)cc1 (configuration not stated) | 4 | 19 | -1 | 14 | -34
CC(C)CC#Cc1ccc2c(c1)O[C@H](CN(C)Cc1ccncc1)[C@@H](C)CN([C@@H](C)CO)S2(=O)=O | · | 73* | · | · | ·
O=C(Cc1ccc(-c2ccccc2)cc1)NCc1cccnc1 | 23 | -26 | 9 | -21 | -48
CC1CCc2cccc3c2N1c1cc(C#N)c(C#N)cc1O3 (configuration not stated) | 9 | · | -2 | 10 | 71*
COc1ccc(C#Cc2ccc([C@H]3[C@H]4CN(C(=O)Nc5cccc(F)c5)CCCCN4[C@H]3CO)cc2)cc1 | · | -13 | · | · | ·
CC(C)(C)c1nn(-c2ccccc2)c2[nH]c(=O)c(CNCc3ccc4c(c3)OCO4)cc12 | 66* | · | 5 | 14 | 29
CCOC(=O)N1CCN(C(=O)CN(c2ccc(Cl)c(C(F)(F)F)c2)S(C)(=O)=O)CC1 | 14 | 11 | 15 | -20 | 21

High-throughput results deposited in PubChem by Broad Institute.
